Source: PubChem BioAssay (National Center for Advancing Translational Sciences (NCATS))
Sampled rows, rich in hits. Any-hit rate of the full collection: about 9%.
12-LOX inh: inhibitors of human 12S-lipoxygenase ALOX12. P18054. purified 12hLO, xylenol orange hydroperoxide absorbance. Potency, µM (series often up to 108 µM), for the others: at the top dose activity change, negative = inhibition, actives largely listed as inhibitors. 1.1% of 580,000 active; also: % is scaled to controls: 0 for no effect and ±100 for the full control effect
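Purified human 12hLO (150 nM final) in 25 mM Hepes, 0.01% Triton X-100, pH 7.0 was preincubated 15 min at room temperature with compound. Then 40 uM arachidonic acid was added, 30 min. Hydroperoxide was read by Fe-XO absorbance ratio 573/405 nm.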
G9a inh: G9a (human) methyltransferase inhibition; AID 504332; Potency, µM (doses to about 102 µM), inactives show at the top dose activity, negative = inhibition, usual class: inhibitors; 8.8% of 350,000 active; Q96KQ7; G9a H3K9 monomethylation, AlphaScreen, 2 h; also: % is scaled to controls: 0 for no effect and ±100 for the full control effect; nearly all actives have a fitted effect of over 75% in size
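Enzyme 20 nM + cpd, 15 min RT; add b-H3K9 pep 500 nM / SAM 20 uM; 2 h RT; anti-H3K9me1 Ab 0.5 ug/mL + SA donor / anti-rabbit acceptor beads 20 ug/mL each, 10 min; AlphaScreen read.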
PLK1 PBD inh: inhibitors of human PLK1 polo-box domain binding; 2.8% of 360,000 active; Potency, µM, for the others: max response, negative = inhibition, usual class: inhibitors; P53350; Plk1 PBD binding of FITC phosphopeptide, fluorescence polarization; AID 720504; also: series mostly up to about 57 µM; % is scaled to controls: 0 for no effect and ±100 for the full control effect; nearly all actives have a fitted effect of over 65% in size
BAZ2B inh: BAZ2B (human) inhibition. AlphaScreen BAZ2B-H3K14Ac peptide displacement. Potency, µM (titrated, usually from 114 µM), for the others: top-dose activity change, negative = inhibition, hits mostly inhibitors. 4.4% of 360,000 active; also: % is scaled to controls: 0 for no effect and ±100 for the full control effect; nearly all actives have a fitted effect of over 60% in size
Target sequence (Q9UIF8 whole entry, looked up): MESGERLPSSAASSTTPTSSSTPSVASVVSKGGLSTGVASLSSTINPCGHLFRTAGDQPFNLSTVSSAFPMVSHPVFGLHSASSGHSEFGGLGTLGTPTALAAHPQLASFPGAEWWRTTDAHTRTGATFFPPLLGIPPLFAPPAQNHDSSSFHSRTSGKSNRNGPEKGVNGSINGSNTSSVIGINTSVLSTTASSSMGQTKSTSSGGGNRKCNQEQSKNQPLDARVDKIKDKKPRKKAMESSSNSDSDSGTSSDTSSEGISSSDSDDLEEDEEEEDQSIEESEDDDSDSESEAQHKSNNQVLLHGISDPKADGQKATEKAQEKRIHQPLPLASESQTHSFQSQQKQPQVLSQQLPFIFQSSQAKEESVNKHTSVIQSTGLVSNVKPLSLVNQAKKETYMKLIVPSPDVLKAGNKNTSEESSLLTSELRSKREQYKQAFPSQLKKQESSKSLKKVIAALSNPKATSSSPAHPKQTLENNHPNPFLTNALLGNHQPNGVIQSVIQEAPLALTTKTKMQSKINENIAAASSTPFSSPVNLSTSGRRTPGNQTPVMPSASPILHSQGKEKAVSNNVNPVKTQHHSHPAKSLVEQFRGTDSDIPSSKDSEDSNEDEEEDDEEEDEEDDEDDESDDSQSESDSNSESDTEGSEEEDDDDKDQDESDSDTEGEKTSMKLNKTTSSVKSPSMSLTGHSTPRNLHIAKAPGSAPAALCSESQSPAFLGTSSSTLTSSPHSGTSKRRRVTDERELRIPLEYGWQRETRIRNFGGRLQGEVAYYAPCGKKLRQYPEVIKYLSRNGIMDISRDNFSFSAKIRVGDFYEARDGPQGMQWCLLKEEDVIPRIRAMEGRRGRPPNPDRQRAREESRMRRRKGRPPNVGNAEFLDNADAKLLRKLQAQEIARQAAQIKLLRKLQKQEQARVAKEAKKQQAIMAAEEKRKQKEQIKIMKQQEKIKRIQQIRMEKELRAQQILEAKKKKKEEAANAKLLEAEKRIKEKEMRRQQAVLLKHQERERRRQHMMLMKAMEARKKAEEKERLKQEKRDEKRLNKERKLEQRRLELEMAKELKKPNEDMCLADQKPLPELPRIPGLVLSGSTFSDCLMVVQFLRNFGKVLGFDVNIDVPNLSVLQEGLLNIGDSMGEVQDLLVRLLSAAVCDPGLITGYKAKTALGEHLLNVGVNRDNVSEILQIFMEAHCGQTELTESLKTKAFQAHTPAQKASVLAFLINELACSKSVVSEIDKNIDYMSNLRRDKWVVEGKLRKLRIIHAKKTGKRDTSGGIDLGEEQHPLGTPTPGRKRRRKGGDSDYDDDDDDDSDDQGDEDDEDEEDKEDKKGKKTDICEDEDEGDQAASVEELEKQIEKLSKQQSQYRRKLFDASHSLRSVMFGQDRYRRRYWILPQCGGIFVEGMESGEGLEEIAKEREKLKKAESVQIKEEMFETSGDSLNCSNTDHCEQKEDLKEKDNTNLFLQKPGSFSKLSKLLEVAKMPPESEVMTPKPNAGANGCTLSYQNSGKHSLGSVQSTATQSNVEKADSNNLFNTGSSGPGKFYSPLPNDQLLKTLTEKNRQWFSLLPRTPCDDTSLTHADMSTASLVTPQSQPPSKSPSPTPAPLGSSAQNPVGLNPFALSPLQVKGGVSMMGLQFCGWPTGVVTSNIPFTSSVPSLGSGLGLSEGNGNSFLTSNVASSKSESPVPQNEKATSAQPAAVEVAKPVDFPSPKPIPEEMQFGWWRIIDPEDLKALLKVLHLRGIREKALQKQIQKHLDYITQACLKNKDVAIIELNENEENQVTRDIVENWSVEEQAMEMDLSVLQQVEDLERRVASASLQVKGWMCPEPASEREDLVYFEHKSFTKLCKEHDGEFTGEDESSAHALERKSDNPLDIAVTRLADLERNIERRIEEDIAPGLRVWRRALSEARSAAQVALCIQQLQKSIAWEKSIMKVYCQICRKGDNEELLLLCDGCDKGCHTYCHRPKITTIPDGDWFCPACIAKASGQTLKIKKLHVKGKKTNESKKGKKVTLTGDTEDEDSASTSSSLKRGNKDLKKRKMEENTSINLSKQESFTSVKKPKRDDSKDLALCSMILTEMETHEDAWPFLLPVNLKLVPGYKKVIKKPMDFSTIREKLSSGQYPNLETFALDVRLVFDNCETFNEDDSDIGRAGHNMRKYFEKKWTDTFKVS
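AlphaScreen luminescence quantifies BAZ2B engagement of H3K14Ac peptide; the protein and biotinylated peptide are both at 50 nM final, buffer PBS pH 7.4 with 0.01% Tween-20, all steps at room temperature.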
JMJD2A Tudor inh: blocks the human JMJD2A Tudor domain | O75164 | AlphaScreen JMJD2A-Tudor / H3K4me3 peptide binding | Potency, µM (titrated, usually from 114 µM), without a hit: at the highest dose activity change, negative = inhibition, actives largely listed as inhibitors | 4.4% of 390,000 active | AID 504339; also: % is scaled to controls: 0 for no effect and ±100 for the full control effect; nearly all actives have a fitted effect of over 50% in size
HP1b chromo inh: HP1-beta chromodomain-methylated histone interaction inhibition; Potency, µM (top dose mostly 114 µM), for inactives: at the top dose activity change, negative = inhibition, usual class: inhibitors; AlphaScreen HP1-beta / biotin-H3K9me3 peptide binding; P83916; 0.56% of 390,000 active; also: nearly all actives have a fitted effect of over 70% in size
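Compound inhibition of the preformed complex between 50 nM HP1-beta and 50 nM biotinylated H3K9me3 peptide was read by AlphaScreen. Buffer was PBS pH 7.4 with 0.01% Tween-20. Incubations ran 30 min at room temperature, with 10 ug/mL donor/acceptor beads.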
* hit, by the source's call; [ ] = dose if it differs, or a comment. Calls follow the shape of the dose curve; as a rule, active = well fitted curve in the direction sought with a large enough effect; inconclusive = small, poorly fitted or top-dose-only effect, or another doubt; inactive = no such curve, though single readings can be large; an effect the other way counts as inactive or inconclusive. Potency is read from the fitted curve at half-maximal effect.

O/N=C1/CCCCC1c1ccccn1 (stereo not drawn) was read as 12-LOX inh 0.0%, G9a inh inconclusive, PLK1 PBD inh -5.8%, BAZ2B inh 50.1µM*, JMJD2A Tudor inh 31.6µM* and HP1b chromo inh 22.9%.
`O=C(O)c1cccc(Sc2cc(Cl)ccc2C(=O)O)c1` gave 12-LOX inh inconclusive, G9a inh -3.8%[0.501 µM], PLK1 PBD inh -22.0%, BAZ2B inh 56.2µM*, JMJD2A Tudor inh 89.1µM* and HP1b chromo inh 23.5%.
For COCCCN1C(=O)C2C(C(=O)Nc3cc(C)cc(C)c3)C3C=CC2(O3)C1C(=O)NC1CCCCC1 (stereo not drawn) the results were 12-LOX inh 0.1%, G9a inh 89.1µM*, PLK1 PBD inh -17.0%, BAZ2B inh -3.1%, JMJD2A Tudor inh -24.7% and HP1b chromo inh -0.8%.
For O=C(CCN1CCN(S(=O)(=O)c2cccc([N+](=O)[O-])c2)CC1)Nc1ccccc1F the results were 12-LOX inh -11.0%, G9a inh 24.4%, PLK1 PBD inh 26.7µM*, BAZ2B inh -34.1%, JMJD2A Tudor inh inconclusive and HP1b chromo inh -18.4%.
Screening O=C(c1ccc(Cl)cc1)N1CC2(CCCN2Cc2ccc(Cl)cc2)Cc2ccccc21 (stereo not drawn) returned 12-LOX inh 0.1%[6.33 µM].
`Cc1cccn2c(Nc3ccc4c(c3)OCCO4)c(-c3ccc(Br)o3)nc12` gave 12-LOX inh inconclusive, G9a inh 11.2µM*, BAZ2B inh 11.2µM*, JMJD2A Tudor inh 22.4µM* and HP1b chromo inh inconclusive.
`COc1cccc(Nc2nc(-c3cccc(N4C(=O)c5ccccc5C4=O)c3)cs2)c1` gave 12-LOX inh inconclusive, G9a inh 14.1µM*, PLK1 PBD inh inconclusive, BAZ2B inh inconclusive, JMJD2A Tudor inh inconclusive and HP1b chromo inh inconclusive.
For Cc1ccc(S(=O)(=O)N(CCC(=O)N2CCOCC2)c2ccccc2)cc1 the results were 12-LOX inh -25.6%, G9a inh 14.1µM*, PLK1 PBD inh 1.0%, BAZ2B inh -5.2%, JMJD2A Tudor inh -7.6% and HP1b chromo inh 14.8%.
For O=C(c1ccco1)N1CCC(OC2CCN(Cc3cccnc3)CC2)CC1 the results were 12-LOX inh 42.1%.
Screening O=C(CCCC(=O)NC1CCCC1)NC1CCCC1 returned 12-LOX inh -14.1%, G9a inh -8.2%[59 µM], PLK1 PBD inh 2.5%, BAZ2B inh 4.2%, JMJD2A Tudor inh -2.1% and HP1b chromo inh 17.1%.
COc1ccc2c(c1)Sc1ccccc1N2CCN(C)C was read as G9a inh inconclusive, PLK1 PBD inh -4.8%, BAZ2B inh 25.1µM*, JMJD2A Tudor inh inconclusive and HP1b chromo inh 31.6µM*.
C(=N\N1CCN(Cc2ccccc2)CC1)/c1ccc(-c2ccccc2)cc1 was read as 12-LOX inh -3.0%, G9a inh -8.0%, PLK1 PBD inh -4.4%, BAZ2B inh -12.4%, JMJD2A Tudor inh -21.8% and HP1b chromo inh 20.3%.
`O=C(Nc1ccc(F)cc1)c1nc2c(nnn2Cc2cccc3ccccc23)c(=O)[nH]1` gave 12-LOX inh 4.5%, G9a inh 10.1%, PLK1 PBD inh 23.8µM*, BAZ2B inh inconclusive, JMJD2A Tudor inh -13.4% and HP1b chromo inh 39.8%.
`O=[N+]([O-])c1cc(Cl)cc(C2=NCCN2)c1` gave 12-LOX inh 0.0%, G9a inh 35.5µM*, PLK1 PBD inh -10.2%, BAZ2B inh 3.9%, JMJD2A Tudor inh -17.9% and HP1b chromo inh 2.0%.
Cc1cc(C(=O)Nc2ccc(N3CCCC3)c(Cl)c2)ccc1[N+](=O)[O-] was read as 12-LOX inh -26.5%, G9a inh -7.3%[59 µM], PLK1 PBD inh -4.5%, BAZ2B inh 28.2µM*, JMJD2A Tudor inh 25.1µM* and HP1b chromo inh inconclusive.
Screening Fc1ccc(N/N=C/c2ccccc2Cl)c(F)c1 returned 12-LOX inh 3.16µM*.
`O=C(Nc1nccs1)c1ccc(Cl)c(S(=O)(=O)N2CCCCC2)c1` gave 12-LOX inh 0.0%, G9a inh 4.7%[59 µM], PLK1 PBD inh -5.4%, BAZ2B inh -1.8%, JMJD2A Tudor inh -16.0% and HP1b chromo inh 30.9%.
Cc1nc(N2CCCC2)ncc1C(=O)NCc1ccccc1Cl was read as 12-LOX inh -28.3%, G9a inh -2.3%[12.7 µM], BAZ2B inh -3.2%, JMJD2A Tudor inh -1.0% and HP1b chromo inh 24.8%.
Screening COc1ccc(NC(=O)COc2ccc(C)c(C)c2)cc1S(=O)(=O)N1CCCCC1 returned 12-LOX inh -12.0%, G9a inh 56.2µM*, PLK1 PBD inh 3.9%, BAZ2B inh 1.6%, JMJD2A Tudor inh -12.4% and HP1b chromo inh 30.5%.
Screening COC(=O)c1cc(C(=O)OC)cc(N2C(=O)CC(Sc3nc(C)cc(C)n3)C2=O)c1 (stereo not drawn) returned 12-LOX inh -6.3%, G9a inh inconclusive, PLK1 PBD inh -13.9%, BAZ2B inh -11.5%, JMJD2A Tudor inh -16.7% and HP1b chromo inh 53.4%.
`Cc1cccc(CC(=O)N2CCCn3cc(-c4cccc(C#N)c4)nc32)c1` gave 12-LOX inh 4.4%.
CC1C/C(=N\Nc2ccc(S(N)(=O)=O)cc2[N+](=O)[O-])CC(C)(C)C1 (stereo not drawn) was read as 12-LOX inh -2.6%, G9a inh 14.1µM*, PLK1 PBD inh -4.3%, BAZ2B inh inconclusive, JMJD2A Tudor inh inconclusive and HP1b chromo inh inconclusive.
CCn1c(Nc2ccccc2Cl)nc2ccccc21 was read as 12-LOX inh -28.4%, G9a inh -25.7%, PLK1 PBD inh 26.7µM*, BAZ2B inh -13.8%, JMJD2A Tudor inh 44.7µM* and HP1b chromo inh -8.9%.
C#CCn1c(/C=C/c2ccc(Cl)cc2)nc2ccccc21 was read as 12-LOX inh inconclusive, G9a inh 161.0%[59 µM], BAZ2B inh 112.2%, JMJD2A Tudor inh 104.0% and HP1b chromo inh 195.4%.
Screening O=C(COC(=O)CCC(=O)c1ccc(F)cc1)Nc1ccc(F)cc1F returned 12-LOX inh 3.0%, G9a inh 1.3%, PLK1 PBD inh -5.1%, BAZ2B inh 1.5%, JMJD2A Tudor inh -6.9% and HP1b chromo inh 4.0%.
C=CCOc1cccc(C2/C(=C(/O)c3ccc(Cl)cc3)C(=O)C(=O)N2CCN2CCOCC2)c1 (stereo not drawn) was read as 12-LOX inh -26.7%, G9a inh 17.8µM*, PLK1 PBD inh -24.6%, BAZ2B inh -7.2%, JMJD2A Tudor inh -24.4%[57.1 µM] and HP1b chromo inh inconclusive.
